Results published in PubChem BioAssay (Tox21).
Unmarked numbers belong to inactive results. Results filed as inconclusive are left out. Where a call stands in place of a potency, no number is given. Active and inactive are the calls of the source. Unless noted, calls come from the whole dose curve.

What was measured:
[1] = Nuclear factor erythroid 2-related factor 2/antioxidant responsive element (Nrf2/ARE) small molecule agonists: qHTS cell viability counter screen in human keratinocytes (AID 1919968; active = well fitted curve in the direction sought with a large enough effect in the repeat runs; an effect the other way counts as inactive or inconclusive; note: nearly all actives have a fitted effect of over 55% in size; note: potency is the fitted concentration of half-maximal effect)
Method in brief: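 Fluorescence read-out from CellTiter-Fluor after 1 h at 37 C. Wells held HaCaT-derived ARE-luciferase reporter cells (1,500/well) treated 23 h with DMSO-dissolved compounds. Run in the same wells as the luciferase agonist read.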

[2] = Nuclear factor erythroid 2-related factor 2/antioxidant responsive element (Nrf2/ARE) small molecule agonists: luciferase reporter gene qHTS assay in human keratinocytes (AID 1919969); note: nearly all actives have a fitted effect of over 35% in size; note: potency is the fitted concentration of half-maximal effect
[3] = target: Gonadotropin-releasing hormone receptor (Homo sapiens) (UniProt P30968); assay: Human gonadotropin-releasing hormone receptor (GnRHR) small molecule agonists, calcium flux assay in GnRHR-HEK293 cells (AID 1920063); note: nearly all actives have a fitted effect of over 35% in size
Method in brief: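 Calcium-dye fluorescence, Ex/Em=480/540, recorded every 1 sec over 3 min after compound addition to GnRHR-HEK293 cells. Cells had been seeded 18 hours earlier and dye-loaded for 1 hour at 37 C. Fifteen concentrations, triplicates.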

[4] = target: KiSS-1 receptor (Homo sapiens) (UniProt Q969F8); assay: Human kisspeptin (KISS1R) small molecule agonists, calcium flux assay in KISS1R-HEK293 cells (AID 1920064; active = well fitted curve in the direction sought with a large enough effect in the repeat runs; an effect the other way counts as inactive or inconclusive)
Method in brief: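 Calcium flux read-out: kinetic fluorescence at Ex/Em=480/540, 1 s intervals over 3 min, after pin-tool compound addition to dye-loaded KISS1R-HEK293 cells. Fifteen concentrations, triplicates.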

[5] = G protein-coupled receptor (GPCR) small molecule agonists, calcium flux assay: HEK293 wild type cell line counter screen (AID 1920065)
Method in brief: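 Agonist mode; 18 h seeding at 37 C, 1 h dye load at 37 C; compounds pinned from DMSO, ATP as positive control; kinetic fluorescence 480/540 nm, 3 min, 1 s reads; 15 concentrations, triplicate.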

[6] = p53 small molecule agonists, cell-based qHTS assay with rat liver microsomes: qHTS cell viability counter screen (AID 1963580); note: nearly all actives have a fitted effect of over 45% in size; note: potency is the fitted concentration of half-maximal effect
Method in brief: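 After the beta-lactamase ratio was read, CellTiter-Glo was added to the same wells and luminescence measured at 30 min; cells had been treated 16 h at 37 C with compounds, rat liver microsomes and NADPH (0.5 mg/mL final each).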

[7] = target: 5-hydroxytryptamine receptor 2A (Homo sapiens) (UniProt P28223); assay: 5-hydroxytryptamine receptor 2A (HTR2A) small molecule agonists, cell-based qHTS assay (AID 1963587); note: nearly all actives have a fitted effect of over 30% in size; note: potency is the fitted concentration of half-maximal effect
Method in brief: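 CHO cells stably expressing human HTR2A, plated 18 h, loaded with calcium dye 1 h at 37 C. Agonist mode: compounds added and intracellular calcium fluorescence recorded kinetically for 2 min at 1 sec intervals.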

[8] = target: Muscarinic acetylcholine receptor M1 (Homo sapiens) (UniProt P11229); assay: Cholinergic receptor muscarinic 1 (CHRM1) small molecule antagonists, cell-based qHTS assay (AID 1963588); note: nearly all actives have a fitted effect of over 40% in size
Method in brief: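 Compounds were tested at 15 concentrations in three independent runs. Dye-loaded CHRM1-CHO cells were exposed 5 min at room temperature before stimulation by acetylcholine added at 50nM. Intracellular calcium was read kinetically on FDSS for 3 min.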

[9] = target: Muscarinic acetylcholine receptor M1 (Homo sapiens) (UniProt P11229); assay: Cholinergic receptor muscarinic 1 (CHRM1) small molecule agonists, cell-based qHTS assay (AID 1963589); note: nearly all actives have a fitted effect of over 35% in size; note: potency is the fitted concentration of half-maximal effect
Method in brief: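 Calcium flux read-out: kinetic fluorescence at 1 sec intervals after pin-tool compound addition to dye-loaded CHRM1-CHO cells (human M1). Agonist mode; 15 concentrations tested in triplicate independent runs.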

[10] = cAMP Responsive Elements (CRE) small molecule antagonists, cell-based qHTS assay (AID 1963591; active = well fitted inhibition curve with a large enough effect in the signal ratio in the repeat runs, not every such curve was filed as active; the % refers to the signal ratio)
Method in brief: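 HEK293T CRE-bla; 18 h preincubation; compound pin-transfer; NKH477 0.25 uM final, 3 h, 37 C; LiveBLAzer FRET substrate 2 h RT.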

[11] = target: Beta-2 adrenergic receptor (Homo sapiens) (UniProt P07550); assay: Adrenergic beta2 receptor (ADRB2) small molecule antagonists, cell-based qHTS assay (AID 1963592); note: nearly all actives have a fitted effect of over 50% in size; note: potency is the fitted concentration of half-maximal effect
Method in brief: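 Assay format: CHO-ADRB2 cells, 18-20hr seeding at 37C/5% CO2, then compound plus 1nM isoproterenol agonist mix for 0.5hr RT. Homogeneous time-resolved fluorescence cAMP detection after 1hr, expressed as 665/615 nm ratio.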

[12] = target: D(2) dopamine receptor (Homo sapiens) (UniProt P14416); assay: Dopamine D2 receptor (DRD2) small molecule agonists, cell-based qHTS assay (AID 1963594); note: nearly all actives have a fitted effect of over 35% in size
Method in brief: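 HEK293 cells stably expressing human DRD2, pre-treated with PDE inhibitor Ro20-1724 (0.1 mM final) and compound 10 min at room temperature, then stimulated with NKH477 (200nM […]) for 30 min. cAMP read by HTRF (665/620 nm).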

[13] = p53 small molecule agonists, cell-based qHTS assay with rat liver microsomes (AID 1963578)
Method in brief: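 Each plate received p53RE-bla cells, then compound, then rat liver microsomes and NADPH (both 0.5 mg/mL final). Plates were held 16 h at 37 C, and beta-lactamase activity was detected with LiveBLAzer over 2 h.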

[14] = p53 small molecule agonists, cell-based qHTS assay with human liver microsomes: qHTS cell viability counter screen (AID 1963579); note: nearly all actives have a fitted effect of over 45% in size; note: potency is the fitted concentration of half-maximal effect
Method in brief: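 Tox21 library compounds, delivered from DMSO stocks, were tested on p53RE-bla cells together with 0.5 mg/mL human liver microsomes and 0.5 mg/mL NADPH (final) over 16 h at 37 C; CellTiter-Glo luminescence served as the cytotoxicity measure.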

[15] = p53 small molecule agonists, cell-based qHTS assay: qHTS cell viability counter screen (AID 1963581); note: nearly all actives have a fitted effect of over 45% in size
Method in brief: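 Cytotoxicity read-out: ATP-based luminescence (CellTiter-Glo, 30 min RT) measured in the same wells as the p53 reporter assay, HCT-116 p53RE-bla cells, 16 h compound exposure at 37 C.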

[16] = p53 small molecule agonists, cell-based qHTS assay (AID 1963582; active = well fitted activation curve with a large enough effect in the signal ratio in the repeat runs, not every such curve was filed as active; the % refers to the signal ratio)
Method in brief: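 Fluorescence intensity read-out of a beta-lactamase reporter under a p53 response element. Cells were exposed to DMSO-dissolved compounds for 16 h at 37 C, then developed with FRET substrate for 2 h at RT.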

[17] = target: 5-hydroxytryptamine receptor 2A (Homo sapiens) (UniProt P28223); assay: 5-hydroxytryptamine receptor 2A (HTR2A) small molecule antagonists, cell-based qHTS assay (AID 1963586); note: nearly all actives have a fitted effect of over 45% in size; note: potency is the fitted concentration of half-maximal effect
Method in brief: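 CHO cells stably expressing human HTR2A were plated for 18 h at 37 C, then loaded with calcium dye for 1 h. Compounds were preincubated 5 min at room temperature before DOI (4 nM solution) was added. Kinetic fluorescence was read for 3 min.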

[18] = cAMP Responsive Elements (CRE) small molecule agonists, cell-based qHTS assay (AID 1963590)
Method in brief: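 Beta-lactamase reporter readout: LiveBLAzer B/G FRET substrate, 2 h at room temperature, added after 3 h compound treatment of CRE-bla HEK 293T cells at 37 C/5% CO2.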

[19] = target: Beta-2 adrenergic receptor (Homo sapiens) (UniProt P07550); assay: Adrenergic beta2 receptor (ADRB2) small molecule agonists, cell-based qHTS assay (AID 1963593);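 note: CHO cells stably overexpressing human ADRB2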
Method in brief: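 CHO cells stably over-expressing ADRB2 were plated overnight at 37C, then dosed with compounds plus a stimulation mix containing 100uM IBMX and 25uM Ro-20-1724 for 0.5hr at room temperature. cAMP was measured by HTRF competition, 1hr.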

[20] = target: D(2) dopamine receptor (Homo sapiens) (UniProt P14416); assay: Dopamine D2 receptor (DRD2) small molecule antagonists, cell-based qHTS assay (AID 1963595; active = well fitted inhibition curve with a large enough effect in the signal ratio in the repeat runs, with a control signal flat; the % refers to the signal ratio)
Method in brief: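 Stable D2 receptor HEK293 line, 24 h after seeding. Compound preincubated 10 min, then quinpirole (12 nM) with forskolin analogue NKH477 (200 nM), 30 min, room temperature. Detection by time-resolved FRET of cAMP.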

Chain of Beta-2 adrenergic receptor (Homo sapiens) (P07550 whole entry, looked up): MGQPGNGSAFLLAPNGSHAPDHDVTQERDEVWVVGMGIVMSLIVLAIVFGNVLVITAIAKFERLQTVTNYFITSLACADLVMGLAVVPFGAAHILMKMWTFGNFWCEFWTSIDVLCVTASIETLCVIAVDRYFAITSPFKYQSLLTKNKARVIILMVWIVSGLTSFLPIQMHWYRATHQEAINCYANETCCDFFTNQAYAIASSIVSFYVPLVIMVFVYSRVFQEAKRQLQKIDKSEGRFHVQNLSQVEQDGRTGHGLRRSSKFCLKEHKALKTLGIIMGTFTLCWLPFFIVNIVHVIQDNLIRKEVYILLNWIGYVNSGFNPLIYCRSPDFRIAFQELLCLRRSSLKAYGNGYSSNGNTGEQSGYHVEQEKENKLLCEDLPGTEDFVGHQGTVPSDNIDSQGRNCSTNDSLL
Chain of D(2) dopamine receptor (Homo sapiens) (P14416 whole entry, looked up): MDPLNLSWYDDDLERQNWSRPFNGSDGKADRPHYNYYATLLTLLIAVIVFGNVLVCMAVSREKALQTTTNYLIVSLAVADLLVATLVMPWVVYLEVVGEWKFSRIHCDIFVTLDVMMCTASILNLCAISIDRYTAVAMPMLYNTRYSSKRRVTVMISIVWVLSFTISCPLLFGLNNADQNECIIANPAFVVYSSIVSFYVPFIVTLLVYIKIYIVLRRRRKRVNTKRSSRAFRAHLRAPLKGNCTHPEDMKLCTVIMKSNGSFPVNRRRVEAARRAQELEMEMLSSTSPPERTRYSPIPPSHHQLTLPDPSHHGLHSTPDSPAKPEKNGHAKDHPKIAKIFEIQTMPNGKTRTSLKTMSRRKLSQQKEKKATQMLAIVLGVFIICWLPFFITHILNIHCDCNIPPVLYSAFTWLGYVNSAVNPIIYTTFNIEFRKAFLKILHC
Chain of 5-hydroxytryptamine receptor 2A (Homo sapiens) (P28223 whole entry, looked up): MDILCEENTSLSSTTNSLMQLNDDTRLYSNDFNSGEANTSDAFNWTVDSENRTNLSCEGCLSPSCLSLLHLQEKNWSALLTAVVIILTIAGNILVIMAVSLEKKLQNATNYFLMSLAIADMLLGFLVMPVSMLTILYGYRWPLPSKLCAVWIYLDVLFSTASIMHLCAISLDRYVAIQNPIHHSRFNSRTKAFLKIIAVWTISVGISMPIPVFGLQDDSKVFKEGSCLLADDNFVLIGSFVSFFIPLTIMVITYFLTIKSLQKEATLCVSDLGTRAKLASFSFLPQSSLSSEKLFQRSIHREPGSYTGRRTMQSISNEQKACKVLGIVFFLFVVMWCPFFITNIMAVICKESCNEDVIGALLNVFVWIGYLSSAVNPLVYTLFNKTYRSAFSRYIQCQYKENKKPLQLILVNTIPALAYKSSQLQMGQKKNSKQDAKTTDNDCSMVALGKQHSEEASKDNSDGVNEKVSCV
Chain of KiSS-1 receptor (Homo sapiens) (Q969F8 whole entry, looked up): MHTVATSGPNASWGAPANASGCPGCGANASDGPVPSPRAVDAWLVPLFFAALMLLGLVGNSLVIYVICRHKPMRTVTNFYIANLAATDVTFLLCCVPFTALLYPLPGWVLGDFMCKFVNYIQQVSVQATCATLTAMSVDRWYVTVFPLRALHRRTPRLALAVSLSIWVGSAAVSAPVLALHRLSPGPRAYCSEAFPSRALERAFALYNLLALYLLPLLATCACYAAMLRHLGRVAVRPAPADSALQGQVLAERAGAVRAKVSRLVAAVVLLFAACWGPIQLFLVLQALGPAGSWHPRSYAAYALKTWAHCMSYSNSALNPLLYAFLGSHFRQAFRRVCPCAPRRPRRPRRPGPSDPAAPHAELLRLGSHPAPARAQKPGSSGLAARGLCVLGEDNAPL
Chain of Gonadotropin-releasing hormone receptor (Homo sapiens) (P30968 whole entry, looked up): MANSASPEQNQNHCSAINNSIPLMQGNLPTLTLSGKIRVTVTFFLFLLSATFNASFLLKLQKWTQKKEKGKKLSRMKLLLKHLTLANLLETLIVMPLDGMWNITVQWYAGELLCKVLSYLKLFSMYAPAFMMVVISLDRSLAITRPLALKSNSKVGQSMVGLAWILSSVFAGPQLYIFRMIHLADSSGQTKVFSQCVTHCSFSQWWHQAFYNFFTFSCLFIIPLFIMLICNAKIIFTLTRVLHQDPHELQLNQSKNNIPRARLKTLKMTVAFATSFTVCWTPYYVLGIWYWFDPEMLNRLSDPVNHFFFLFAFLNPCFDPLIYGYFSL
Chain of Muscarinic acetylcholine receptor M1 (Homo sapiens) (P11229 whole entry, looked up): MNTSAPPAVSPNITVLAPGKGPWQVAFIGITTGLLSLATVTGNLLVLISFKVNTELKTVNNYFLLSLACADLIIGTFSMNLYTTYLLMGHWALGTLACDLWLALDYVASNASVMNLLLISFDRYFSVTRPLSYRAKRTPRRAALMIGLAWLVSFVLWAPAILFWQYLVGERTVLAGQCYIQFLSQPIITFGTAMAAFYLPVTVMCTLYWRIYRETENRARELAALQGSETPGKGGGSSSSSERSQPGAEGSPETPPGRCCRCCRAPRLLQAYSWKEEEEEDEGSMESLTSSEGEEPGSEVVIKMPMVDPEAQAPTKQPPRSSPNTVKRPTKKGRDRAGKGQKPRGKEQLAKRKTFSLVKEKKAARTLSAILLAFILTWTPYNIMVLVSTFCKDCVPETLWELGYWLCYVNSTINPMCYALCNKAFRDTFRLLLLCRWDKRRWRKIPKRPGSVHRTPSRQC

| Structure (SMILES) | Potency [1] | Potency [2] | Potency [3] | Potency [4] | Potency [5] | Potency [6] | Potency [7] | Potency [8] | Potency [9] | Potency [10] | Potency [11] | Potency [12] | Potency [13] | Potency [14] | Potency [15] | Potency [16] | Potency [17] | Potency [18] | Potency [19] | Potency [20] |
| --- | --- | --- | --- | --- | --- | --- | --- | --- | --- | --- | --- | --- | --- | --- | --- | --- | --- | --- | --- | --- |
| N=C(N)S(=O)O | inactive | inactive | inactive | inactive | inactive | inactive | inactive | inactive | inactive | inactive | inactive | inactive |  |  |  |  |  |  |  |  |
| CC1(C)C(=O)NC(=O)N1CO | inactive | inactive | inactive | inactive |  | inactive | inactive | inactive | inactive | inactive | inactive | inactive | inactive | inactive | inactive | inactive | inactive | inactive | inactive | inactive |
| COc1nccnc1NS(=O)(=O)c1ccc(N)cc1 | inactive | inactive | inactive | inactive |  | inactive | inactive | inactive | inactive | inactive | inactive | inactive |  | inactive | inactive |  | inactive | inactive | inactive | inactive |
| Cc1ccc(NC(=O)c2ccc(CN3CCN(C)CC3)cc2)cc1Nc1nccc(-c2cccnc2)n1 | inactive | inactive | inactive | inactive |  |  |  |  |  |  | inactive | inactive | inactive | inactive | inactive | inactive |  | inactive | inactive | inactive |
| CCCC(CCC)(C(=O)OCC)C(=O)OCC | inactive | inactive | inactive | inactive |  | inactive | 1.69 µM (active) | inactive | inactive | inactive | inactive |  | inactive | inactive | inactive | inactive | 3.26 µM (active) | inactive |  | inactive |
| CC(=O)N(CC(O)CO)c1c(I)c(C(=O)NCCO)c(I)c(C(=O)NCC(O)CO)c1I (stereo unspecified) | inactive | inactive | inactive | inactive |  | inactive |  | inactive | inactive | inactive | inactive | inactive |  | inactive | inactive |  | inactive | inactive | inactive | inactive |
| CCCCCCCC/C=C\CCCCCCCCO | inactive | inactive | inactive | inactive |  | inactive | inactive | inactive | inactive | inactive | 54.4 µM (active) | inactive |  | inactive | inactive |  | inactive | inactive |  | inactive |
| N#Cc1nc(Cl)c(Cl)c(Cl)c1Cl | 6.11 µM (active) | 2.43 µM (active) | inactive | inactive |  | 36.3 µM (active) | inactive | inactive | inactive |  | inactive | inactive |  | 11.5 µM (active) |  |  | inactive |  |  | inactive |
| CCCCCCCCCCCCCC(=O)OC | inactive | inactive | inactive | inactive |  | inactive | inactive | inactive | inactive | inactive | inactive |  |  | inactive | inactive |  | inactive | inactive |  | inactive |
| CN(C)C(=O)NC1(c2ccccc2)CCN(CC[C@@]2(c3ccc(F)c(F)c3)CN(C(=O)c3ccccc3)CCO2)CC1 | inactive | inactive | inactive | inactive |  | inactive | inactive |  |  |  | inactive | inactive | inactive | inactive | inactive | inactive |  |  | inactive |  |
| SCCOCCOCCS | inactive | inactive | inactive | inactive |  | inactive | inactive | inactive | inactive | inactive | inactive | inactive |  | inactive | inactive |  | inactive | inactive |  | inactive |
| CCOC(=O)OCC | inactive | inactive | inactive | inactive |  | inactive | inactive | inactive | inactive | inactive |  | inactive |  | inactive | inactive |  |  |  |  | inactive |
| CO/N=C(/C(=O)N[C@@H]1C(=O)N2C(C(=O)OCOC(=O)C(C)(C)C)=C(C)CS[C@H]12)c1csc(N)n1 | inactive | inactive | inactive | inactive |  | inactive | inactive | inactive | inactive |  | inactive |  | inactive | inactive | inactive | inactive | inactive |  |  | inactive |
| CCCCCCCCCCCCSCCOCCO | inactive | inactive | inactive | inactive |  | inactive | inactive | inactive | 0.0379 µM (active) | inactive | inactive | inactive |  | inactive | inactive |  | inactive | inactive | inactive | inactive |
| COc1cc2nc(N(C)CCCNC(=O)C3CCCO3)nc(N)c2cc1OC (stereo unspecified) | inactive | inactive | inactive | inactive |  | inactive | inactive |  |  | inactive | inactive | inactive |  | inactive | inactive |  |  | inactive | inactive | inactive |
| Cc1ncc([N+](=O)[O-])n1CC(O)CCl (stereo unspecified) | inactive | inactive | inactive | inactive |  | inactive | inactive | inactive | inactive | inactive |  | inactive |  | inactive | inactive |  | inactive | inactive |  | inactive |
